Experimental findings from PubChem BioAssay (NCATS) are described below.

A short description of experiment [1]: P-glycoprotein substrates identified in KB-8-5-11 adenocarcinoma cell line, qHTS therapeutic library screen (AID 1346987). Also: % is scaled to controls: 0 for no effect and ±100 for the full control effect; nearly all actives have a fitted effect of over 65% in size. A digest of the protocol:
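Human cervical adenocarcinoma KB-8-5-11 cells, selected in colchicine to over-express P-gp and assayed without it, were exposed for 72 h to titrated compounds. An ATP-based luminescent viability signal gave AC50.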
On the technique in general: Quantitative high-throughput screening tests each substance at several concentrations.

Experiment [2] has as its system Zika virus NS2B-NS3 protease (unlinked complex). Kind of experiment: Primary screen GU Rhodamine qHTS for Zika virus inhibitors: Unlinked NS2B-NS3 protease assay (AID 1347159). Also: nearly all actives have a fitted effect of over 60% in size. Also: potency is read from the fitted curve at half-maximal effect. As to activity change, negative = inhibition: % is scaled to controls: 0 for no effect and ±100 for the full control effect. The essentials: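 Percent inhibition came from the 15-min rise in Rhodamine110 fluorescence (1.5 microM substrate, ~15% conversion), normalized to no-inhibitor and no-enzyme wells and Hill-fitted. Unlinked protease, 25 nM, pH 8.0 Tris buffer; compounds up to 114 microM, 15-min preincubation.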

Experiment [3] in a line: qHTS to identify inhibitors of the type 1 interferon - major histocompatibility complex class I in skeletal muscle: primary screen against the NCATS Mechanism Interrogation Plate v5.0 (MIPE) Libary (AID 1347411).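 Also: plate controls were vehicle for no effect and reference inhibitor for full effect; nearly all actives have a fitted effect of over 65% in size.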 A digest of the protocol: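 IFN-beta-driven (4 ng/ml) HLA-B-HiBit expression in CRISPR-tagged C25cl48 myoblasts; compounds 11-pt, 1:3, max 46 uM, 24 hr exposure; lytic NanoLuc complementation luminescence.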

Experiment [4] has as its target Cytochrome P450 2C9 (Homo sapiens) (UniProt P11712). The experiment in a line: Cytochrome P450 family 2 subfamily C member 9 (CYP2C9) small molecule antagonists: luciferase biochemical (cell-free) qHTS assay (AID 1645842; active = well fitted curve in the direction sought with a large enough effect in the repeat runs; an effect the other way counts as inactive or inconclusive; also: potency is read from the fitted curve at half-maximal effect; nearly all actives have a fitted effect of over 55% in size). The essentials: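 P450-Glo CYP2C9 system: proluciferin substrate with enzyme in mix containing 0.4% BSA, 10 min at room temperature, then NADPH regeneration solution added and incubated 1 h at 37C. Detection reagent stopped reaction; luminescence read after 20 min as RLU.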

Experiment [5] in a line: qHTS drug screen for cell cycle checkpoint inhibitors in PARPi-resistant BRCA-mutant ovarian cancer cell lines. (AID 1963452; calls by dose curve). The following applies: PEO1/OlaR viability, CellTiter-Glo luminescence, 96 h, stronger effect = lower value. A digest of the protocol:
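PEO1, PEO4 and PEO1/OlaR ovarian cancer cells, 600 per well, exposed 96 h at 37C to a dilution series. Viability read by CellTiter-Glo luminescence, normalized to DMSO and empty wells; activity summarized as Z-AUC.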

Experiment [6] deals with CRL-7250. Kind of experiment: Cytotoxic Profiling of Annotated Libraries Using Quantitative High-Throughput Screening (AID 1296008). Also: nearly all actives have a fitted effect of over 60% in size. Also: potency is read from the fitted curve at half-maximal effect. As to max response: % is scaled to controls: 0 for no effect and ±100 for the full control effect. The following applies: Five cell lines viability, CellTiter-Glo ATP luminescence, 48-72 h; max response: stronger effect = lower value. The essentials:
(§1)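 Cytotoxicity was measured as CellTiter-Glo ATP luminescence, read after 10 min at room temperature. Compound treatment of the cells lasted 48 or 72 hr at 37 degrees Celsius in a qHTS format.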
Background: Cellular ATP, detected with luciferase, serves as a proxy for viable cell number.

Experiment [7] concerns CAOV3. Kind of experiment: Primary qHTS to identify gynecologic anti-cancer compounds using libraries of approved drugs and bioactive compounds (AID 1345084). Also: nearly all actives have a fitted effect of over 55% in size. Also: potency is read from the fitted curve at half-maximal effect. The following applies: Gynecologic cancer cell panel viability, ATPlite luminescence, 48 h; series mostly up to 57.5 µM. The essentials: (§2)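 Five-concentration response, 48 h; readout is ATP-driven luciferase luminescence.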

In experiment [8] the test system is HaCat. Kind of experiment: Cytotoxic Profiling of Annotated Libraries Using Quantitative High-Throughput Screening (AID 1296008). Also: nearly all actives have a fitted effect of over 60% in size. Also: potency is read from the fitted curve at half-maximal effect. As to max response: % is scaled to controls: 0 for no effect and ±100 for the full control effect. The following applies: Five cell lines viability, CellTiter-Glo ATP luminescence, 48-72 h; max response: stronger effect = lower value. The essentials: as §1
Experiment [9] is described as follows: Confirmatory screen GU Rhodamine qHTS for Zika virus inhibitors qHTS (AID 1347157). Also: potency is read from the fitted curve at half-maximal effect; nearly all actives have a fitted effect of over 70% in size. A digest of the protocol: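 A qHTS format was used, with compound concentrations ranging up to 114 microM. Each compound was preincubated with 25 nM NS2B-NS3 protease, and the substrate was then added at 1.5 microM. Curves were fitted with a 4-parameter Hill model.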
A short description of experiment [10]: Confirmatory screen NINDS Rhodamine qHTS for Zika virus inhibitors (AID 1347161). Also: potency is read from the fitted curve at half-maximal effect; nearly all actives have a fitted effect of over 60% in size. A digest of the protocol:
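Single-chain NS2B-NS3 protease, 25 nM, pH 8.0; compounds preincubated 15 min. Activity: Rhodamine110 release from 1.5 microM substrate over 15 min, room temperature, data fitted to 4-parameter Hill.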

In experiment [11] the test system is Zika virus NS2B-NS3 protease (linked construct). The experiment in a line: 384 well plate NINDS Rhodamine confirmatory qHTS for Zika virus inhibitors (AID 1347164).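 Also: fluorescence from protease cleavage of Ac-LKRR-rhodamine 110 substrate; potency is read from the fitted curve at half-maximal effect; nearly all actives have a fitted effect of over 65% in size.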 A digest of the protocol:
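Linked protease at a final 5 nM, 30 nM or 60 nM was preincubated ~15 min with compounds, then given 10 microM Ac-LKRR-Rhodamine 110. Fluorescence (ex 485/em 538 nm) after 25 min in the dark at room temperature.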

The test system of experiment [12] is SKOV3. Kind of experiment: Primary qHTS to identify gynecologic anti-cancer compounds using libraries of approved drugs and bioactive compounds (AID 1345084). Also: nearly all actives have a fitted effect of over 55% in size. Also: potency is read from the fitted curve at half-maximal effect. The following applies: Gynecologic cancer cell panel viability, ATPlite luminescence, 48 h; series mostly up to 57.5 µM. The essentials:
as §2

Experiment [13] in a line: qHTS assay to identify inhibitors of the type 1 interferon - major histocompatibility complex class I in skeletal muscle: Counter screen cell viability and HiBit confirmation (AID 1347412). Also: nearly all actives have a fitted effect of over 60% in size. Also: potency is read from the fitted curve at half-maximal effect. As to activity change, negative = inhibition: % is scaled to controls: 0 for no effect and ±100 for the full control effect. The following applies: iHSKM muscle cells + IFN-b, HiBiT or CellTiter-Glo, 24 h. The essentials: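 HLA-B*08:01–HiBiT knock-in immortalized human myoblasts (C25cl48) stimulated with 4.0 ng/ml human IFN-beta and dosed with compound in a 12-point 1:3 titration (top final 46 uM). After 24 hrs at 37 C, HiBiT lytic luminescence or CellTiter Glo ATP read out.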

Experiment [14] deals with Cytochrome P450 2D6 (Homo sapiens) (UniProt P10635). The experiment in a line: Cytochrome P450 family 2 subfamily D member 6 (CYP2D6) small molecule antagonists: luciferase biochemical (cell-free) qHTS assay (AID 1645840; active = well fitted curve in the direction sought with a large enough effect in the repeat runs; an effect the other way counts as inactive or inconclusive; also: nearly all actives have a fitted effect of over 55% in size; also: potency is read from the fitted curve at half-maximal effect). A digest of the protocol: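 P450-Glo CYP2D6 system: proluciferin substrate converted by enzyme to luciferin, read by luminescence proportional to activity. Enzyme-substrate mix with compound 10 min at room temperature, then NADPH regeneration 1 h before detection reagent.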

The test system of experiment [15] is HACAT. The experiment in a line: qHTS assay to identify novel small-molecules to repurpose for Merkel cell carcinoma treatment (AID 1296009). Also: nearly all actives have a fitted effect of over 60% in size. The conditions noted are these: MCC and control cell lines, CellTiter-Glo viability, 72 h; at 44.8 µM (top of the series) unless noted. A digest of the protocol:
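Cell viability measured by CellTiter-Glo following 72 hr compound treatment at 37 degree celsius, with NPC and MIPE libraries tested in 8- and 11-point concentration series.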

[16] abbreviates: measured here: PEO1 parental Z-AUC.

Results filed as inconclusive are left out. Calls of active or inactive are those of the source. Unless noted, calls follow the shape of the dose curve; as a rule, active = well fitted curve in the direction sought with a large enough effect; inconclusive = small, poorly fitted or top-dose-only effect, or another doubt; inactive = no such curve, though single readings can be large; an effect the other way counts as inactive or inconclusive.

Cytochrome P450 2C9 (Homo sapiens), sequence (P11712 whole entry, looked up): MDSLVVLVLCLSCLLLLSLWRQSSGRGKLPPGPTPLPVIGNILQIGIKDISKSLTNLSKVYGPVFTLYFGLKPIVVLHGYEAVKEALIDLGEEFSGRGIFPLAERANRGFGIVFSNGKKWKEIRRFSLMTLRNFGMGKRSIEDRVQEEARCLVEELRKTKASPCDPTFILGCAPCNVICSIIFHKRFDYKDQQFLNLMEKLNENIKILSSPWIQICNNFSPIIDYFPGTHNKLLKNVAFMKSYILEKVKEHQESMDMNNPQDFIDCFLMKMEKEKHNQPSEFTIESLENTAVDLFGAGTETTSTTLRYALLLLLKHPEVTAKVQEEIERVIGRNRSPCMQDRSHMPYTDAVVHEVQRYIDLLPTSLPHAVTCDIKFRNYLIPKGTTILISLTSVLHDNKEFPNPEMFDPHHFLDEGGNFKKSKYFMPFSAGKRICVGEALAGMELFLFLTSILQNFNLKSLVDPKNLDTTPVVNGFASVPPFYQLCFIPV
Cytochrome P450 2D6 (Homo sapiens), sequence (P10635 whole entry, looked up): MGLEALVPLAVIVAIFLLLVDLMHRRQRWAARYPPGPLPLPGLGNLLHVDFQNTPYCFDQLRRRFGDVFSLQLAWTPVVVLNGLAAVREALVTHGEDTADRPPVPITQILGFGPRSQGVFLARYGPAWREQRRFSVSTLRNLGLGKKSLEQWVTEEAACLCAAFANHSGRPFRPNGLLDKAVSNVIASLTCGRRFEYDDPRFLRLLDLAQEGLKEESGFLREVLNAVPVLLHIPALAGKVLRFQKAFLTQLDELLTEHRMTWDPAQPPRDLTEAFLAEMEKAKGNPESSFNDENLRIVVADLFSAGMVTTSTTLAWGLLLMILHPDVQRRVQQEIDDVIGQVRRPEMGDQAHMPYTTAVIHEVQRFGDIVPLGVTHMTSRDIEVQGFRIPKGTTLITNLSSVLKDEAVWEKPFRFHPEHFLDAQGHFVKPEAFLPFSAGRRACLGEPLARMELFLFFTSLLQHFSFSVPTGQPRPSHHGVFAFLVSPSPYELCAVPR

In the case of `Cn1nccc1Nc1nccc(-c2ccn([C@H](CO)c3ccc(Cl)c(F)c3)c(=O)c2)n1`, the Potency result in [1], in experiment [2], in experiment [3] and in [7] was “inactive” throughout. Also, the Potency in [4] was 19 µM (active). For the same molecule, the Z-AUC in experiment [5] is -0.731 (inactive); in experiment [5] (setting [16]), -0.241; in experiment [5] (measured here: PEO4 Z-AUC), -0.296. Besides, the molecule was classed as inactive in experiment [6].

As to `OCC(CO)(CO)NCC(O)Cn1c2ccc(Cl)cc2c2cc(Cl)ccc21` (centres undefined), the Potency entry in experiment [1], in experiment [2] and in experiment [7] was “inactive” throughout. The max response in [8] is 1.65% (inactive).

As for `CC(=O)N1c2ccc(-c3ccc(C(=O)O)cc3)cc2C(Nc2ccc(Cl)cc2)CC1C` (centres undefined), the Potency in [9] is 17.5 µM (active); in experiment [2], 20 µM (active); in [10], 12.4 µM (active); in [11] it was 70.8 µM (active); in experiment [4], 8.49 µM (active); in experiment [6], 1.03 µM (active). Also, in experiment [12], the Potency is 3.98 µM (active). In addition, the Potency entry in experiment [7] is “inactive”.

For the molecule `COc1cc2ncnc(Oc3cccc(NC(=O)Nc4cc(C(C)(C)C(F)(F)F)on4)c3)c2cc1OC`, the Potency in experiment [4] was 12 µM (active); in [8], 5.17 µM (active); in experiment [13] (HiBiT), 24.9 µM (active). Besides, the Z-AUC in experiment [5] was 0.198 (inactive); in experiment [5] (setting [16]) it was 0.387; in [5] (measured here: PEO4 Z-AUC), 0.555. Further, the Potency result in [7] and in experiment [12] was “inactive” in each case. The activity change, negative = inhibition in [13] (Viability, at 45.9 µM (top of the series)) is -21.3% (inactive).

As for `Cn1c(NC[C@@H](N)Cc2ccccc2)nc(-c2ccncc2)c(-c2ccc3ccccc3c2)c1=O`, the Potency result in [2], in experiment [7] and in experiment [12] was “inactive” each time. The Potency in [14] was 19 µM (active). In addition, the figures for the Z-AUC in experiment [5], in experiment [5] (setting [16]) and in experiment [5] (measured here: PEO4 Z-AUC) were -0.2 (inactive), 0.768 and 0.932, respectively. The max response in experiment [6] was -1.38% (inactive).

Consider `CCCCn1ccc(N2CCC(c3ccccc3)CC2)c(Cl)c1=O`, for which the outcome in experiment [8] and in [15] was inactive.

Take `CC/C(=C(\c1ccc(O)cc1)c1ccc(OCCNC)cc1)c1ccccc1`: the Potency entry in experiment [2], in experiment [7] and in experiment [12] was “inactive” throughout. The molecule was classed as inactive in experiment [8] and in experiment [15].

For `CNC(=O)c1cccc2cc(Oc3ccnc4cc(OCC5(N)CC5)c(OC)cc34)ccc12`, the Potency entry in experiment [2], in experiment [14] and in [7] was “inactive” in each case. The Potency in [4] is 7.56 µM (active); in [6] it was 4.61 µM (active). Moreover, the Z-AUC in [5] is 0.323 (inactive); in [5] (setting [16]), 0.465; in experiment [5] (measured here: PEO4 Z-AUC) it was 0.47. In addition, the molecule was classed as inactive in experiment [8] and in experiment [15].

`O=C1c2c(O[C@@H]3O[C@H](CO)[C@@H](O)[C@H](O)[C@H]3O)cc(O)cc2OC1(O)Cc1ccc(O)cc1` (some centres undefined): the Potency result in experiment [2] is “inactive”. For the same molecule, the molecule was classed as inactive in [8]. Moreover, in experiment [15], the outcome is “inactive [at 17.4 µM]”. Besides, in [7], the Potency was 10 µM (active).
